Experimental data taken from PubChem BioAssay AID488932 (Broad Institute, 2010).
Potency and affinity values are given separately. Activity calls are given as the source filed them.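 How the source made its calls: active means growth signal falls, with fitted half-maximal dose at most ten times the top valid dose; inconclusive means flat curve with a partial drop, or a poorly fitting curve; inactive means the rest, including compounds that raise signal.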

Test: Candida albicans growth inhibition, agent alone, dose response, counter-screen for reversing antifungal drug resistance, CaCi-2 strain, no fluconazole, dry powder, set 4 (AID 488932)

Compound	outcome
CCCC(=O)N1CCN(c2ccnc3cc(Cl)ccc23)CC1	inactive
O=C(c1ccc(Cl)cc1)N1CCN(c2ncnc3ccccc23)CC1	inactive
O=C(c1ccc(Cl)cc1)N1CCN(c2ccc(Cl)cc2)CC1	inactive
O=C(c1ccc(Cl)cc1)N1CCN(c2ccccn2)CC1	inactive
O=C(Nc1ccc(C(F)(F)F)cc1)N1CCN(c2ccnc3cc(Cl)ccc23)CC1	inactive
O=C(c1ccc(Cl)cc1)N1CCCN(c2ccnc3cc(Cl)ccc23)CC1	inactive
O=C(c1ccc(Cl)c(Cl)c1)N1CCN(c2ccnc3cc(Cl)ccc23)CC1	inactive
COc1ccc(C(=O)N2CCN(c3ccnc4cc(Cl)ccc34)CC2)cc1	inactive
O=C(c1ccc(Cl)cc1)N1CCN(c2cc(C(F)(F)F)nc3ccccc23)CC1	inactive
COc1ccc(OC)c2c(C)cc(N3CCN(C(=O)c4ccc(Cl)cc4)CC3)nc12	inactive
CCCCNC(=O)N1CCN(c2ccnc3cc(Cl)ccc23)CC1	inactive
O=C(c1ccccc1Cl)N1CCN(c2ccnc3cc(Cl)ccc23)CC1	inactive
COc1cccc2c(N3CCN(C(=O)c4ccc(Cl)cc4)CC3)cc(C)nc12	inactive
O=C(c1cccc(Cl)c1)N1CCN(c2ccnc3cc(Cl)ccc23)CC1	inactive
COc1ccc2c(N3CCN(C(=O)c4ccc(Cl)cc4)CC3)ccnc2c1	inactive
O=C(c1ccc(Cl)cc1)N1CCN(c2ncccn2)CC1	inactive
O=C(c1ccc(Cl)cc1)N1CCNCC1	inactive
O=C(c1ccccc1)N1CCN(c2ccnc3cc(Cl)ccc23)CC1	inactive
Cc1cc(N2CCN(C(=O)c3ccc(Cl)cc3)CC2)c2ccccc2n1	inactive
COc1cccnc1N1CCN(C(=O)c2ccc(Cl)cc2)CC1	inactive
O=C(Nc1ccc(Cl)cc1)N1CCN(c2ccnc3cc(Cl)ccc23)CC1	inactive
O=C(C1CC1)N1CCN(c2ccnc3cc(Cl)ccc23)CC1	inactive
